Hits are enriched below; roughly 6.7% of the tested compounds scored in any of these assays.
Mtb FBA inh – Mtb FBA enzyme inhibitors, primary screen, biochemical, fluorescence, strain H37Rv | purified M. tuberculosis FBA, fluorescence read-out | inhibition, % at 1 µM | hit rate 2.3% among 360,000; in the data active = inhibition above about 27%;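 note: 0% = vehicle and 100% = reference inhibitor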
BoNT-A LC inh2 – BoNT/A light chain protease inhibitors, primary screen, biochemical, flow cytometry, MLPCN library | Botulinum neurotoxin type A light chain protease (Clostridium botulinum A str. ATCC 3502) | multiplex microsphere protease substrate cleavage | inhibition, % at 10 µM | hit rate 0.17% among 360,000; note: plate controls were buffer without enzyme for full effect and enzyme alone for no effect
BoNT F protease – BoNT/F light chain protease inhibitors, primary screen, biochemical, flow cytometry, MLPCN library | hit rate 0.22% among 360,000 | Multiplex microsphere protease cleavage assay | inhibition, % at 10 µM; in the data active = inhibition above about 35%, passing the limit was not always enough; inconclusive = no clear call, values can overlap the other calls; note: plate controls were buffer without enzyme for full effect and enzyme alone for no effect
Anthrax LF prot – Bacillus anthracis LF protease inhibitors, primary screen, biochemical, multiplex microsphere, MLPCN library. multiplex microsphere protease cleavage assay. hit rate 0.12% among 360,000. inhibition, % at 10 µM; note: plate controls were buffer without enzyme for full effect and enzyme alone for no effect
Target sequence (P15917 whole entry, looked up): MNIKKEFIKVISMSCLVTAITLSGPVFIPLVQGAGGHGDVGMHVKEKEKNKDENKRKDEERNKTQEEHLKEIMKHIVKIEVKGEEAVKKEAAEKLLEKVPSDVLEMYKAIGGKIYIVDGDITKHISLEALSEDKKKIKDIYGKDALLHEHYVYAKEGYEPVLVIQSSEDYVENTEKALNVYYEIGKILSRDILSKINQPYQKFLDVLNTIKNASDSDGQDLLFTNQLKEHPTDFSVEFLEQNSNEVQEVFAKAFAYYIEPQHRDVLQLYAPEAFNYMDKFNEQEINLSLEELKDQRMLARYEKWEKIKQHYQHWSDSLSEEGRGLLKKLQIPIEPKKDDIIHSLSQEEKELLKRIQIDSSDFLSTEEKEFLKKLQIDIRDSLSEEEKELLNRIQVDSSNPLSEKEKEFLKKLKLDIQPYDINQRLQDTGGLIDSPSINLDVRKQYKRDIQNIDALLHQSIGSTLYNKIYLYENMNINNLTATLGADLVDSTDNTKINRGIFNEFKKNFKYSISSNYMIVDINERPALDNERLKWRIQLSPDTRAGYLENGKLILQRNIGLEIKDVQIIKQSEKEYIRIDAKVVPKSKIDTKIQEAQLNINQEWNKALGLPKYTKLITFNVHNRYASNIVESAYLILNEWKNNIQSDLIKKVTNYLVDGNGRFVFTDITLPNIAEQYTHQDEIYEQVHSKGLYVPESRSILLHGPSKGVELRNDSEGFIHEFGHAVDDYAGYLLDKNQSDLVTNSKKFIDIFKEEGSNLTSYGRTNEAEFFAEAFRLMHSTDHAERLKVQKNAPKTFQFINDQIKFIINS
Autofluor counter – counter-screen for toxin protease inhibitors: compound fluorescence; compound autofluorescence counterscreen, microsphere flow cytometry; stronger effect = higher value; AID 624483; hit rate 3.1% among 360,000; fluorescence intensity (test concentration not listed); in the data active = fluorescence intensity above about 16000; inconclusive = no clear call, values can overlap the other calls
GDH-TPI counter – GDH-TPI coupling enzyme inhibitors, primary screen, artefact control for M. tuberculosis FBA inhibitor project, biochemical, absorbance, full deck | hit rate 1.2% among 360,000 | GDH-TPI coupled enzyme counterscreen, NADH absorbance | inhibition, % at 4.8 µM; in the data active = inhibition above about 30%;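 note: 0% = DMSO wells and 100% = wells lacking the enzyme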
Active calls of the source: *; ! = not confirmed by another sample. Cut-off read from the data, not from the text of the source, unless noted: active = inhibition above about 30%; inconclusive = no clear call, values can overlap the other calls; inactive = below that.

What do the screens show for `O=C(N=Nc1c(O)[nH]c2ccc(Br)cc12)c1ccco1`?
Mtb FBA inh: -3.4; BoNT-A LC inh2: 0.0; BoNT F protease: -4.4; Anthrax LF prot: -5.0; Autofluor counter: 3355; GDH-TPI counter: 38.9*

How did CCCCCC(=O)Nc1ccc(N2CCN(CC)CC2)c(Cl)c1 do in these assays?
Mtb FBA inh: 2.0; BoNT-A LC inh2: -1.9; BoNT F protease: -4.7; Anthrax LF prot: 2.3; Autofluor counter: 23051*; GDH-TPI counter: 4.3

What do the screens show for `O=C(CS(=O)(=O)c1ccccc1)Nc1nc2ccccc2s1`?
Mtb FBA inh: -2.6; BoNT-A LC inh2: 0.2; BoNT F protease: 4.9; Anthrax LF prot: 0.8; Autofluor counter: 4240; GDH-TPI counter: 12.8

Results for CCc1ccc(N=C2NC(=O)/C(=C/c3cc(Br)c(OCC(=O)O)c(OC)c3)S2)cc1 ?
Mtb FBA inh: 2.3; BoNT-A LC inh2: -3.0; BoNT F protease: -1.7; Anthrax LF prot: 8.0; Autofluor counter: 3964; GDH-TPI counter: 34.0*

How did CCc1ccccc1NC(=O)CCCN1C(=O)C2CC=CCC2C1=O (stereo not drawn) do in these assays?
Mtb FBA inh: 3.0; BoNT-A LC inh2: 0.9; BoNT F protease: 1.9; Anthrax LF prot: -1.0; Autofluor counter: 5823; GDH-TPI counter: 5.3

How did COc1ccc(NC2CCCN(C(=O)Cn3ccc(C)n3)C2)cc1OC (stereo not drawn) do in these assays?
Mtb FBA inh: 1.2; BoNT-A LC inh2: -3.0; BoNT F protease: -7.3; Anthrax LF prot: 3.2; Autofluor counter: 4695; GDH-TPI counter: 1.7

How did Nc1nc(NCC2CCCO2)nc(NCC2CCCO2)c1[N+](=O)[O-] (stereo not drawn) do in these assays?
Mtb FBA inh: -1.4; BoNT-A LC inh2: 0.4; BoNT F protease: -2.8; Anthrax LF prot: -0.4; Autofluor counter: 2233; GDH-TPI counter: -4.8

What do the screens show for `CC(C)(C)c1nnc(N/N=C/c2cc(Br)ccc2O)n(N)c1=O`?
Mtb FBA inh: -1.1; BoNT-A LC inh2: -2.2; BoNT F protease: -19.8; Anthrax LF prot: -2.5; Autofluor counter: 8250; GDH-TPI counter: 33.3*

How did COc1ccc(S(=O)(=O)NNC(=O)c2ccc(-n3c(C)ccc3C)cc2)cc1 do in these assays?
Mtb FBA inh: 1.4; BoNT-A LC inh2: -1.6; BoNT F protease: -42.0; Anthrax LF prot: -28.4; Autofluor counter: inconclusive; GDH-TPI counter: -0.8

Results for O=C(O)c1ccc2c(c1)N(Cc1cccc(F)c1)C(=O)CS2 ?
Mtb FBA inh: -1.4; BoNT-A LC inh2: -1.2; BoNT F protease: -9.5; Anthrax LF prot: -4.7; Autofluor counter: 6003; GDH-TPI counter: 6.6

Results for O=C(c1ccccc1)c1ccc(N2CCOCC2)cc1 ?
Mtb FBA inh: 3.0; BoNT-A LC inh2: -0.2; BoNT F protease: -9.7; Anthrax LF prot: -1.4; Autofluor counter: 3573; GDH-TPI counter: 37.9*

What do the screens show for `Nc1nc2ccccc2n1C(=O)CCc1ccccc1`?
Mtb FBA inh: 1.1; BoNT-A LC inh2: 0.9; BoNT F protease: 13.3; Anthrax LF prot: 8.1; Autofluor counter: 9054; GDH-TPI counter: 5.9

What do the screens show for `CC(=O)Nc1ccc(OC(=O)N2CCCCC2)cc1`?
Mtb FBA inh: -2.0; BoNT-A LC inh2: 0.2; BoNT F protease: -0.8; Anthrax LF prot: -0.4; Autofluor counter: 22883*; GDH-TPI counter: -5.7

What do the screens show for `Fc1cccc(Cl)c1CN1CCN(c2nc3ccccc3s2)CC1`?
Mtb FBA inh: -0.8; BoNT-A LC inh2: -1.8; BoNT F protease: -26.2; Anthrax LF prot: 14.7; Autofluor counter: 4101; GDH-TPI counter: -4.0

Results for CC(=O)Nc1ccc2nc(NC(=O)c3cccs3)sc2c1 ?
Mtb FBA inh: -2.2; BoNT-A LC inh2: -0.9; BoNT F protease: -10.6; Anthrax LF prot: -1.8; Autofluor counter: 4465; GDH-TPI counter: 53.1*

Results for O=C(Nc1ccc(CN2CCOCC2)cc1)c1cccs1 ?
Mtb FBA inh: 5.1; BoNT-A LC inh2: 0.9; BoNT F protease: 1.9; Anthrax LF prot: -3.4; Autofluor counter: 22111*; GDH-TPI counter: 5.6

How did CCN1CCN(c2nc3c(C)cccn3c(=O)c2/C=C(\C#N)S(=O)(=O)c2ccccc2)CC1 do in these assays?
Mtb FBA inh: -7.0; BoNT-A LC inh2: 2.5; BoNT F protease: 15.5; Anthrax LF prot: 3.4; Autofluor counter: 3217; GDH-TPI counter: -7.7

How did CC(=O)Nc1ccc(S(=O)(=O)NCc2ccc(C(=O)NCCN3CCCCCC3)cc2)cc1 do in these assays?
Mtb FBA inh: 1.8; BoNT-A LC inh2: -1.4; BoNT F protease: -20.1; Anthrax LF prot: -0.7; Autofluor counter: 5310; GDH-TPI counter: 8.3

How did CCCNC(=O)c1ccccc1C(=O)NCCC do in these assays?
Mtb FBA inh: 1.2; BoNT-A LC inh2: 1.6; BoNT F protease: 32.9; Anthrax LF prot: 3.6; Autofluor counter: 4155; GDH-TPI counter: 4.0

How did CCOc1ccc(NC(=O)NCCN2C(C)CCCC2C)cc1 (stereo not drawn) do in these assays?
Mtb FBA inh: 1.2; BoNT-A LC inh2: -1.4; BoNT F protease: -1.1; Anthrax LF prot: -0.4; Autofluor counter: 17584*; GDH-TPI counter: 9.3

Results for O=C(O)COc1ccccc1/C=N/NC(=O)c1cc(-c2ccc(F)cc2)nc2ccccc12 ?
Mtb FBA inh: 4.6; BoNT-A LC inh2: -1.1; BoNT F protease: -1.8; Anthrax LF prot: 2.0; Autofluor counter: 4076; GDH-TPI counter: 51.2*

How did CCn1c(CC(=O)Nc2ccc(Cl)c(Cl)c2)nnc1SCc1ccc(C)cc1 do in these assays?
Mtb FBA inh: 0.4; BoNT-A LC inh2: 0.9; BoNT F protease: -2.3; Anthrax LF prot: 2.2; Autofluor counter: 2097; GDH-TPI counter: -0.4

What do the screens show for `COCCn1c(SCC(=O)NCc2ccc(OC)c(OC)c2)nc2ccccc21`?
Mtb FBA inh: 0.9; BoNT-A LC inh2: -0.8; BoNT F protease: -9.2; Anthrax LF prot: -2.3; Autofluor counter: 3684; GDH-TPI counter: 1.5

How did CC(=O)NCCNC(=O)c1ccc(Sc2ccccc2)c([N+](=O)[O-])c1 do in these assays?
Mtb FBA inh: 1.1; BoNT-A LC inh2: 0.2; BoNT F protease: -1.4; Anthrax LF prot: -3.1; Autofluor counter: 4376; GDH-TPI counter: 7.1

Results for COc1ccccc1C(=O)N(CN1CCCC1=O)c1cccc(Cl)c1 ?
Mtb FBA inh: -0.1; BoNT-A LC inh2: 0.7; BoNT F protease: 2.4; Anthrax LF prot: -1.8; Autofluor counter: 22324*; GDH-TPI counter: 8.7

How did COc1nc(N(C)S(=O)(=O)c2ccc(C)cc2)nc(C)c1Cl do in these assays?
Mtb FBA inh: 2.0; BoNT-A LC inh2: -1.3; BoNT F protease: -2.8; Anthrax LF prot: -2.8; Autofluor counter: 11173; GDH-TPI counter: 2.0

Results for CCOC(=O)C1=C(C)N(CCCCCC(=O)O)C(=O)NC1c1ccc(Br)cc1 (stereo not drawn) ?
Mtb FBA inh: 0.3; BoNT-A LC inh2: -0.6; BoNT F protease: 8.9; Anthrax LF prot: 3.0; Autofluor counter: 3724; GDH-TPI counter: 7.6

What do the screens show for `O=C(N/N=C1\CCCc2ccccc21)c1ccccc1Cl`?
Mtb FBA inh: -0.6; BoNT-A LC inh2: -0.1; BoNT F protease: 2.2; Anthrax LF prot: 4.0; Autofluor counter: 4438; GDH-TPI counter: -4.7
